Laboratory results from PubChem BioAssay AID1159580 (chemical genetic matrix, 2015).
Out of some 5,500 compounds screened, about 2,000 (36%) were called active. Not shown: some 18% with an inconclusive outcome. No stated cut-off is given here; in the data, active means normalized growth mostly below about 0.91 (no sharp cut-off); inconclusive means no clear call, values can overlap the other calls; inactive means mostly above about 0.92. The list shows a part of the results.

Assay: chemical genetic growth profiling, strain panel (AID 1159580);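 further: tested at 20 µM; growth read once vehicle control cultures reached saturation at 30 °C; 1 = growth at the plate median or of vehicle wells; lower values mean less growth of the strain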
Details: S. cerevisiae deletion strains, growth OD

Measured: normalized growth

O=C1CSC(c2cccnc2)N1c1ccc(Cl)cc1Cl (stereo unspecified)
inactive: locus YAR019C, strain CDC15, active compounds read low 0.986 | locus YBL105C, strain PKC1, active compounds read low 0.996 | locus YBR135W, strain CKS1, active compounds read low 0.994 | locus YBR136W, strain MEC1, active compounds read low 0.99 | locus YBR160W, strain CDC28, active compounds read low 0.994 | locus YDL017W, strain CDC7, active compounds read low 0.992 | locus YDL028C, strain MPS1, active compounds read low 0.992 | locus YDL101C, strain DUN1, active compounds read low 1 | locus YDL108W, strain KIN28, active compounds read low 0.985 | locus YDL132W, strain cdc53, active compounds read low 0.993 | locus YDL214C, strain PRR2, active compounds read low 0.931 | locus YDR052C, strain DBF4, active compounds read low 0.997 | locus YDR054C, strain cdc34, active compounds read low 0.987 | locus YDR226W, strain ADK1, active compounds read low 0.989 | locus YDR477W, strain SNF1, active compounds read low 0.919 | locus YER123W, strain YCK3, active compounds read low 0.823 | locus YER133W, strain GLC7, active compounds read low 0.897 | locus YFL009W, strain cdc4, active compounds read low 1 | locus YFL029C, strain CAK1, active compounds read low 0.98 | locus YFR003C, strain YPI1, active compounds read low 0.99 | locus YFR019W, strain FAB1, active compounds read low 0.796 | locus YFR028C, strain CDC14, active compounds read low 0.993 | locus YGR040W, strain KSS1, active compounds read low 0.93 | locus YGR052W, strain FMP48, active compounds read low 0.902 | locus YGR092W, strain DBF2, active compounds read low 0.972 | locus YHR030C, strain SLT2, active compounds read low 0.958 | locus YHR079C, strain IRE1, active compounds read low 0.964 | locus YHR082C, strain KSP1, active compounds read low 0.932 | locus YHR205W, strain SCH9, active compounds read low 0.98 | locus YIL147C, strain SLN1, active compounds read low 0.998 | locus YJL095W, strain BCK1, active compounds read low 0.906 | locus YJL128C, strain PBS2, active compounds read low 0.993 | locus YJL157C, strain FAR1, active compounds read low 0.948 | locus YJR016C, strain ILV3, active compounds read low 0.993 | locus YJR066W, strain TOR1 (second series), active compounds read low 0.893 | locus YJR066W, strain TOR1, active compounds read low 0.837 | locus YKL048C, strain ELM1, active compounds read low 1.01 | locus YKL067W, strain YNK1, active compounds read low 0.944 | locus YKL101W, strain HSL1, active compounds read low 0.993 | locus YKL193C, strain SDS22, active compounds read low 0.989 | locus YKL203C, strain TOR2, active compounds read low 0.945 | locus YLR113W, strain HOG1, active compounds read low 0.913 | locus YLR133W, strain CKI1, active compounds read low 0.962 | locus YLR403W, strain SFP1, active compounds read low 0.937 | locus YML070W, strain DAK1, active compounds read low 0.939 | locus YMR001C, strain CDC5, active compounds read low 0.991 | locus YMR205C, strain PFK2 (second series), active compounds read low 0.968 | locus YMR277W, strain FCP1, active compounds read low 0.992 | locus YNL006W, strain LST8, active compounds read low 0.986 | locus YNL020C, strain ARK1, active compounds read low 0.974 | locus YNL161W, strain CBK1, active compounds read low 0.985 | locus YNL183C, strain NPR1, active compounds read low 0.912 | locus YNL207W, strain RIO2, active compounds read low 0.998 | locus YNL222W, strain SSU72, active compounds read low 0.99 | locus YNL307C, strain MCK1 (second series), active compounds read low 0.952 | locus YOL078W, strain AVO1, active compounds read low 0.994 | locus YOL136C, strain PFK27, active compounds read low 0.919 | locus YOR061W, strain CKA2, active compounds read low 0.939 | locus YOR119C, strain RIO1, active compounds read low 0.919 | locus YOR231W, strain MKK1, active compounds read low 0.937 | locus YOR329C, strain SCD5, active compounds read low 0.99 | locus YPL031C, strain PHO85, active compounds read low 0.928 | locus YPL153C, strain RAD53, active compounds read low 0.933 | locus YPL204W, strain HRR25, active compounds read low 0.92 | locus YPL209C, strain IPL1, active compounds read low 0.989 | locus YPL256C, strain CLN2, active compounds read low 0.88 | locus YPR025C, strain CCL1, active compounds read low 0.984 | locus YPR106W, strain ISR1, active compounds read low 1.01 | locus YPR111W, strain DBF20, active compounds read low 1 | strain NNK1, active compounds read low 0.998 | strain TSCII, active compounds read low 0.989
